What is called inhibition is the drop in the measured response relative to a control, in per cent.

The values that follow come from ChEMBL document CHEMBL4808148, “HDAC6 screening dataset using tau-based substrate in an enzymatic assay yields selective inhibitors and activators” (2021).

Hit rate of the full screen: of about 5,600 compounds, about 150 (2.7%) showed an effect of 50% or more. Many of the other results were omitted from the sample, so strong results are more common in it than they were.

This assay has as its target T1, Protein deacetylase HDAC6 (Homo sapiens) (UniProt Q9UBN7).
T1 sequence (whole entry): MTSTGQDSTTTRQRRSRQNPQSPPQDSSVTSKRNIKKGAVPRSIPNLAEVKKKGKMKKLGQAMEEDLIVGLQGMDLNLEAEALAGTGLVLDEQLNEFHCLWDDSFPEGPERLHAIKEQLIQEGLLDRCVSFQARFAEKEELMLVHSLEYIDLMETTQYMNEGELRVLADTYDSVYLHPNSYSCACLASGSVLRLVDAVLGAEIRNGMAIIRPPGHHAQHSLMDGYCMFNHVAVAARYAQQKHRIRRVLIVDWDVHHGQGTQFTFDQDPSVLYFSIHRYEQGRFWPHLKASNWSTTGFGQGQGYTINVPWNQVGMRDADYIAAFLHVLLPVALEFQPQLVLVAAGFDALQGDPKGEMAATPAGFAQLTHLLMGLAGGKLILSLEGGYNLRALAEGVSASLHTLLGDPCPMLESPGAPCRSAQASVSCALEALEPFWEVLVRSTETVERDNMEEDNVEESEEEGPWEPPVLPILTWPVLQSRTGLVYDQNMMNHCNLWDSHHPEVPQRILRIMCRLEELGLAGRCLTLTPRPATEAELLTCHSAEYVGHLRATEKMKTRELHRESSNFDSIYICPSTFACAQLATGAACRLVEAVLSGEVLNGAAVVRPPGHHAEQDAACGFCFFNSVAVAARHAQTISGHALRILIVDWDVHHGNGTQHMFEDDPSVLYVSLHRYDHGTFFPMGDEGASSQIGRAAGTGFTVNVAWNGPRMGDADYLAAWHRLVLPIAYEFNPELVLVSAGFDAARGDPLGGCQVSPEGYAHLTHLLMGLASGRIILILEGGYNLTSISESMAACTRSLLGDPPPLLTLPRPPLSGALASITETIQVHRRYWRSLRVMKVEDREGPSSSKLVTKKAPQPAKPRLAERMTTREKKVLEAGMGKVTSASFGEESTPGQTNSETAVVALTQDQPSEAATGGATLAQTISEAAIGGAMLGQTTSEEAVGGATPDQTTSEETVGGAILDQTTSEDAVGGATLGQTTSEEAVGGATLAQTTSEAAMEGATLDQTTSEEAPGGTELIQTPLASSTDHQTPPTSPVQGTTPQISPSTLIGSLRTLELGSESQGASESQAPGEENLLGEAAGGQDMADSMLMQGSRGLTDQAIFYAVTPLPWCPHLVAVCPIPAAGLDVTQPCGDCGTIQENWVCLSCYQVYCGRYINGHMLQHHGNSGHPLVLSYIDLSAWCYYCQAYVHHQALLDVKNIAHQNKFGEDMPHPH
The following applies: at 10 µM.
For the molecule `c1ccc(-c2ccc(CNc3nc(-c4ccccn4)nnc3-c3ccccc3)cc2)cc1`, the inhibition amounted to 6.43%. Turning to `Cc1c(CN2CCN(C(=O)[C@H](C)O)CC2)sc2c(N3CCOCC3)nc(-c3cnc(N)nc3)nc12`, the inhibition is -2.64%. As for `O=C(O)c1ccccc1Nc1ccc(CCc2ccc(Cl)c(Cl)c2)cc1`, the inhibition came out at -6.85%. With `O=C(Nc1ccc(C(=O)O)c(O)c1)c1ccccc1`, the inhibition amounted to 95.5%. In the case of `Oc1cccc(O)c1`, the inhibition was determined as 5.02%.

As for `Oc1ccc(OCc2ccccc2)cc1`, the inhibition came out at 87%. `N[C@H](C(=O)O)c1ccc(O)c(C(=O)O)c1`: the inhibition was -4.47%. Turning to `O=C(CCNNC(=O)c1ccncc1)NCc1ccccc1`, the inhibition came out at -3.21%. In the case of `O=C(O)CCCCCCCC(=O)O`, the inhibition came to 0.37%. On to `CN(CCc1ccc(Cl)c(Cl)c1)CCN1CCCC1`, for which the inhibition is 3.41%. For `O=C(O)/C=C\c1c[nH]cn1`, the inhibition was -0.7%. Consider `N#C/C(=C\c1ccc(O)c(O)c1)C(=O)NCCCCc1ccccc1`, for which the inhibition is 1.74%. The figure for `NS(=O)(=O)c1ccc(S(=O)(=O)Nc2cccc3c(Cl)c[nH]c23)cc1` is 79.5%; for `N=C(N)Nc1ccc(Cl)cc1` it is 0.23%. Take `CC1(C)OC[C@H](NC(=O)Nc2ccc(Br)cc2Br)[C@H](c2ccccc2)O1`: the inhibition is -0.73%. For `O=C(O)[C@H]1O[C@H](Oc2cc3oc(-c4ccccc4)cc(=O)c3c(O)c2O)[C@H](O)[C@@H](O)[C@@H]1O`, the inhibition is -2.69%.

Regarding `COc1ccc(C(=O)c2ccc(C)cc2)c(O)c1`, the inhibition was determined as 5.59%. `Cc1cc(N2CCOCC2)ccc1Nc1nc(NC2CCCCC2)c2nc[nH]c2n1`: the inhibition was determined as -0.21%. Regarding `COc1cc(C(=O)OCCCN2CCCN(CCCOC(=O)c3cc(OC)c(OC)c(OC)c3)CC2)cc(OC)c1OC`, the inhibition is -3.62%.

With `CCc1nn(CCO)c(CC)c1Oc1cc(C#N)cc(C#N)c1`, the inhibition amounted to -5.93%. With `O=Cc1ccc(CO)o1`, the inhibition was determined as -2.99%.

Take `C[C@@H]1CC(=O)c2c(ccc3c2C(=O)c2cccc(O)c2C3=O)C1`: the inhibition was determined as 77.5%. The figure for `Clc1cccc(Cl)c1CSc1nnc(-c2cnccn2)s1` is 5.02%; for `COc1ccc(Cl)cc1C(=O)NCCc1ccc(C(=O)O)cc1` it is -2.67%; for `O=C(/C=C/c1ccc(O)c(O)c1)c1ccc(O)cc1O` it is 99.2%. `CCCCCCCCCCCCCCCCNc1ccc(C(=O)O)cc1`: the inhibition came to 2.63%.

For `CCOC(=O)c1ccc(OC(=O)CCCCCNC(=N)N)cc1`, the inhibition turned out to be 22.4%. Regarding `O=C1NC(=O)/C(=C/c2cccc(C(F)(F)F)c2)S1`, the inhibition came out at 8.21%. The figure for `O=C(/C=C/c1ccc(O)c(O)c1)OCCc1ccccc1` is 13.8%; for `CS(=O)(=O)c1ccc(Oc2cc(F)cc(C#N)c2)c2c1[C@H](O)C(F)(F)C2` it is -4.01%.

As to `CC(C)(C)c1cc(C(=O)/C(C#N)=N/Nc2cccc(Cl)c2)no1`, the inhibition is 7.67%. With `N#C/C(=C\c1cccn1S(=O)(=O)c1cccc([N+](=O)[O-])c1)S(=O)(=O)c1ccc(F)cc1`, the inhibition is 6.35%.

For `Cc1[nH]c(/C=C2\C(=O)Nc3ccccc32)c(C)c1CCC(=O)O`, the inhibition is 8.55%. Take `C/C(=N\NC(=O)C(NC(=O)c1ccccc1)c1n[nH]c(=O)c2ccccc12)c1cccc(Br)c1` (stereo not given): the inhibition worked out at 0.86%. Consider `C=CC(=O)O`, for which the inhibition was 0.87%.

Turning to `CCc1c(C(=O)Nc2cc(S(=O)(=O)N(CC)CC)ccc2O)[nH]c(C)c1C(C)=O`, the inhibition was -2.94%. As for `CNC(=O)c1c(C)oc2cc(Oc3ncnc4cc(OC)c(OC)cc34)ccc12`, the inhibition was 14.7%. Turning to `CC(C)=CCC[C@](C)(O)[C@H]1CC[C@]2(C)[C@@H]1[C@H](O)C[C@@H]1[C@@]3(C)CC[C@H](O)C(C)(C)[C@@H]3[C@@H](O)C[C@]12C`, the inhibition is -3.01%.

Take `Cc1cccc(N2CC(CO)OC2=O)c1` (stereo not given): the inhibition was -6.61%.

For the molecule `O=C1COc2nccc(-c3ccccc3F)c2CN1Cc1cc(C(F)(F)F)cc(C(F)(F)F)c1`, the inhibition turned out to be -5.84%. Consider `CC(=O)NC[C@H]1CN(c2ccc(-c3ccc(CNCc4cnn[nH]4)cc3)c(F)c2)C(=O)O1`, for which the inhibition was 0.09%. As to `Cc1cc(C)c(/C=C2\C(=O)Nc3ccccc32)[nH]1`, the inhibition is 2.33%. `CCCCCCCCCCCCCCCC(=O)OC[C@H](COP(=O)([O-])OCC[N+](C)(C)C)OC(=O)CCCCCCCCCCCCCCC`: the inhibition is -0.71%. Take `Cn1cc(/C=C2/C(=O)Nc3cccnc32)c2ccccc21`: the inhibition stood at 66.2%. Regarding `Cc1ccc2c(c1)c1c(n2CCc2ccc(C)nc2)CCN(C)C1`, the inhibition turned out to be 0.41%. Turning to `COc1ccc([C@@H]2CC(=O)c3c(O)cc(O)cc3O2)cc1O`, the inhibition is 31.5%.

Turning to `O=c1c(-c2ccc(O)cc2)coc2cc(O)cc(O)c12`, the inhibition was determined as 57.9%. On to `COc1cc(Br)c(S(=O)(=O)Nc2ccc(C(F)(F)F)c(O[C@@H]3CCN(C)C3)c2)cc1OC`, for which the inhibition came to -1.99%.

Take `Nc1nc(N)c2nc(-c3cccc(O)c3)cnc2n1`: the inhibition is 66.2%. Consider `c1nc2c(NC3CCCCC3)nc(Nc3ccc(N4CCOCC4)cc3)nc2[nH]1`, for which the inhibition was -4.12%. The figure for `N#C/C(=C\c1ccc(O)c(O)c1)C(=O)NCc1ccccc1` is 54.9%; for `C[C@H](NC(=O)Cc1cc(F)cc(F)c1)C(=O)N[C@H](C(=O)OC(C)(C)C)c1ccccc1` it is -6.8%. For the molecule `O=C(O)COc1cccc(CN(Cc2ccc(-n3cccn3)cc2)S(=O)(=O)c2cccnc2)c1`, the inhibition amounted to 0.4%. As to `C[C@@H]1O[C@@]2(CS1)CN1CCC2CC1.C[C@H]1O[C@]2(CS1)CN1CCC2CC1`, the inhibition turned out to be -5.94%.

For `O=C(O)c1cccc(-c2noc(-c3ccccc3F)n2)c1`, the inhibition turned out to be 99.8%. With `O=C1[C@@H]2[C@H]3CC[C@H](C3)[C@@H]2C(=O)N1CCCCN1CCN(c2ncccn2)CC1`, the inhibition was 6.98%. As for `COC(=O)[C@H](Cc1cccc(C(=N)N)c1)[C@@H](C)NC(=O)c1ccc(-c2cc[n+]([O-])cc2)cc1`, the inhibition was -6.46%.

In the case of `O=C1c2ccccc2-n2c1nc1ccccc1c2=O`, the inhibition was 68.6%. With `N#Cc1cc(F)cc(-c2nc(-c3ccc(F)cn3)no2)c1`, the inhibition was 42%. Consider `O=C(c1ccc(/C=C/c2n[nH]c3ccccc23)cc1)N1CCNCC1`, for which the inhibition stood at 98%. The figure for `CC(C)(C)c1ccc(S(=O)(=O)Nc2ccc(Cl)cc2C(=O)c2cc[n+]([O-])cc2)cc1` is -2.23%; for `CC(C)C[C@@H](NC(=O)OCC1c2ccccc2-c2ccccc21)C(=O)O` it is 3.37%; for `Nc1n[nH]c2nnc(-c3c(-c4ccccc4)nn4ccccc34)cc12` it is 1.45%. On to `O=c1c(-c2ccc(O)cc2)coc2cc(O)ccc12`, for which the inhibition stood at 76%.

Regarding `NC(=O)c1ccc([N+](=O)[O-])cc1Cl`, the inhibition was 3.17%.

In the case of `CC(C)n1nccc1-c1ncccc1COc1cccc(O)c1C=O`, the inhibition was 0.21%. The figure for `CC(C)C(=O)c1ccc(O)c(O)c1` is 0.03%; for `O=c1c2ccccc2oc2ccccc12` it is 37.9%. For the molecule `O=c1cc(N2CCN(c3cccc(C(F)(F)F)c3)CC2)[nH]c(=O)n1C1CCCCC1`, the inhibition was -1.42%. As for `NS(=O)(=O)C#Cc1ccccc1`, the inhibition was -5.38%.
